According to publication PMC5540273 (PLoS ONE, 2017):

How the values were obtained:
Settings in all cases: concentration: 1 μM, replicates: in singlicate; n = 1
[1] = system: FGFR4
[2] = system: FGR
[3] = system: FLT1
[4] = system: FLT3-autoinhibited
[5] = system: FLT3
[6] = system: FLT4
[7] = system: FRK
[8] = system: FYN
[9] = system: GAK
[10] = system: T1, GCN2(Kin.Dom.2,S808G)
T1 construct: gene EIF2AK4

[11] = system: GRK1
[12] = system: T2, GRK2
T2 construct: gene ADRBK1

[13] = system: T3, GRK3
T3 construct: gene ADRBK2

[14] = system: GRK4
[15] = system: GRK7
[16] = system: GSK3A
[17] = system: GSK3B
[18] = system: T4, HASPIN
T4 construct: gene GSG2

[19] = system: HCK
[20] = system: HIPK1
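Further: KINOMEscan kinase panel screen.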

Compound	%Inh [1] [%]	%Inh [2] [%]	%Inh [3] [%]	%Inh [4] [%]	%Inh [5] [%]	%Inh [6] [%]	%Inh [7] [%]	%Inh [8] [%]	%Inh [9] [%]	%Inh [10] [%]	%Inh [11] [%]	%Inh [12] [%]	%Inh [13] [%]	%Inh [14] [%]	%Inh [15] [%]	%Inh [16] [%]	%Inh [17] [%]	%Inh [18] [%]	%Inh [19] [%]	%Inh [20] [%]
Clc1ccc(-c2cc(-c3c[nH]nc3-c3ccccn3)ccn2)cc1 [GW681251]	13	11	20	0	0	0	0	10	74	7	43	0	11	0	0	7	32	0	0	7
COc1ccc(NC(=O)Nc2ccc(C)c(-c3ccc(C(=O)Nc4ccncc4)cc3)c2)cc1 [GSK1398475]	5	27	26	0	85	15	23	41	0	0	0	0	11	0	0	15	7	0	0	0
Fc1ccc(-c2ncn(CCCNCc3ccccc3)c2-c2ccncc2)cc1	0	17	0	0	0	22	0	0	0	0	12	0	0	12	5	8	28	12	7	25
COc1ccc(Nc2nccc(N3CCC(NC(=O)Nc4ccc5c(c4)OCO5)C3)n2)cc1 (stereo not drawn) [GSK1379745]	4	28	37	0	45	12	14	3	11	2	13	0	20	15	0	0	7	13	0	0
Cl.c1ccc(Cn2ncc3cc(Nc4ncnc5ccccc45)ccc32)cc1 [GW273749]	5	31	17	7	0	8	0	36	23	0	0	0	0	0	0	10	14	8	0	0
Fc1cccc(COc2ccc(Nc3ncnc4nn5ccccc5c34)cc2Cl)c1 [GW689066]	0	4	20	0	0	0	0	0	0	0	0	0	30	0	0	0	0	63	0	0
